# According to PubChem BioAssay AID1851 (National Center for Advancing Translational Sciences (NCATS), 2009):
# Among all 16,000 compounds or so, about 4,000 (25%) were called active. About 26% were inconclusive and are not listed. A selection follows. Values without a mark were called inactive. Calls come from the whole dose curve; as a rule, active = well fitted curve in the direction sought with a large enough effect; inconclusive = small, poorly fitted or top-dose-only effect, or effect the other way; inactive = no such curve, though single readings can be large or run the other way.
# Target: Cytochrome P450 2C9 (Homo sapiens) (UniProt P11712)
# Experiment: Cytochrome panel assay with activity outcomes
# Conditions: recombinant CYP, pro-luciferin dealkylation, luminescence, p450-cyp2c9; series mostly up to 57.1 µM
# % is set by controls: 0 for no effect and ±100 for the full control effect.
# Sequence of Cytochrome P450 2C9 (Homo sapiens) (P11712 whole entry, looked up): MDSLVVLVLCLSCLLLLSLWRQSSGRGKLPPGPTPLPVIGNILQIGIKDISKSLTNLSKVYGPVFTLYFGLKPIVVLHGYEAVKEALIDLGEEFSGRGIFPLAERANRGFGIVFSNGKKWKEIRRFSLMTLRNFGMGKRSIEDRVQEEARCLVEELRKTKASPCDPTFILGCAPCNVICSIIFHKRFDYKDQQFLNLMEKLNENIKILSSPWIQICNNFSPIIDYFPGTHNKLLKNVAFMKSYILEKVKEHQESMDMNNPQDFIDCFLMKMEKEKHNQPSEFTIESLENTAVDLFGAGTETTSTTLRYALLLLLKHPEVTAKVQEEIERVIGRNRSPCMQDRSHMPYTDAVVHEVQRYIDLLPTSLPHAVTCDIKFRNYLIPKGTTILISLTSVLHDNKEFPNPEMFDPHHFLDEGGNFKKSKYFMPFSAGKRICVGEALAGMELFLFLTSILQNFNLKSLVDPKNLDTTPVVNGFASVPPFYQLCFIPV
Compound,AC50,"activity, negative = inhibition"
CCNc1ncc2nc(-c3ccc(OC)cc3)c(=O)n(CCOC)c2n1,inactive,
CCOC(=O)c1oc2ccccc2c1NC(=O)c1ccc2c(c1)OCO2,inactive,
CCc1c(O)nc2sc3ccccc3n2c1=O,3.16 µM (active),
COc1ccc2nc(NC(=O)C3CCN(S(=O)(=O)c4cccc5nsnc45)CC3)sc2c1,inactive,
NC(N)=N/N=C\c1ccc(O)c(C(=O)O)c1,,2.83% [at 11.4 µM]
CC/C(=N/Nc1ccccc1)c1cnnc(SC)n1,0.891 µM (active),
CCN1C(=O)[C@H]2[C@H]3[C@H](O)[C@H](O)C/C(=N/OC[C@@H](C)[C@H](OCc4ccccc4)C(C)C)[C@@H]3CC[C@@H]2C1=O,,19.1% [at 11.4 µM]
Cc1c(NC(=O)CSc2nnc3c4ccccc4n(CCc4ccccc4)c3n2)c(=O)n(-c2ccccc2)n1C,0.708 µM (active),
CCCc1nnc(NC(=O)CCC(=O)N2CCN(c3ccccn3)CC2)s1,inactive,
COC(=O)[C@@]1(Cc2ccc(F)cc2)[C@H]2c3cc(C(=O)N4CCCC4)n(Cc4ccc(OC(F)(F)F)cc4)c3C[C@H]2CN1C(=O)c1ccccc1,6.31 µM (active),
O=C(OC1CCN(c2ncc(C(F)(F)F)cc2Cl)CC1)c1ccccc1,10 µM (active),
CCCCN(CCCC)CCCOC(=O)c1ccc(N)cc1,,-9.19% [at 25.6 µM]
Cc1cccc(C)c1OC1(c2ccccc2)OC(=O)c2ccccc21 (configuration not stated),2.51 µM (active),
Cc1nc2cnc(N(C)C)nc2n(CCC#N)c1=O,inactive,
CC(=O)c1cccc(NC(=O)CCC2CCCC2)c1,14.1 µM (active),
COc1ncc2nc(-c3cccs3)c(=O)n(Cc3ccc(F)cc3)c2n1,inactive,
CN(C)CC(O)COc1cccc(OCC(O)CN(C)C)c1 (configuration not stated),inactive,
CC(=O)Nc1nnc(S(N)(=O)=O)s1,inactive,
O=c1c(-c2cccc(Cl)c2)nc2cncnc2n1-c1ccccc1,10 µM (active),
CCCCOC(=O)Nc1nc2ccccc2s1,inactive,
O=C(Nc1cccc(Cl)c1)Nn1cnnc1,,8% [at 11.4 µM]
Cc1nn(CC(=O)NCc2ccccc2)c(C)c1[N+](=O)[O-],inactive,
CCOc1ccc(NC2=NCC(=O)N2Cc2cccs2)cc1,17.8 µM (active),

Compound,AC50,"activity, negative = inhibition"
Cc1ccc(C)c(NC(=S)N(CCc2nc3cc(C)c(C)cc3[nH]2)Cc2cccnc2)c1,3.98 µM (active),
O=C1c2ccccc2-c2ccc(N(Cc3ccc(Br)cc3)Cc3ccc(Br)cc3)cc21,,-1.26% [at 11.4 µM]
c1cnc(N2CCN(Cc3ccc4c(c3)OCO4)CC2)nc1,inactive,
CC(C)=NO[C@@H](C)c1cn([C@@H]2COC[C@@H]2O)nn1,,11.5% [at 11.4 µM]
N[C@H](C(=O)O)[C@@H]1C[C@@H]1C(=O)O,inactive,
CN(C(=O)COc1cccc(Br)c1)C1CCS(=O)(=O)C1 (configuration not stated),inactive,
O=C(c1cccc(F)c1)N1CCC2(CCCN(c3ccccc3)C2)CC1,10 µM (active),
COCCNC(=O)CSc1nc2cc(OC)c(OC)cc2c(=O)n1Cc1ccco1,2.24 µM (active),
Cc1cc2c(s1)CCCCC(=O)N2,inactive,
Cc1nc2c(C#N)c(C)[nH]n2c(=O)c1Cc1ccccc1,7.08 µM (active),
N[C@@H](CO)C(=O)O,inactive,
COCCn1c(=O)c(-c2cc(F)cc(F)c2)nc2cncnc21,inactive,
O=C(Cc1ccccc1)N/N=C/c1ccccc1OCc1ccc(Cl)cc1,7.94 µM (active),
Cc1cc(=O)[nH]c(SCC(=O)Nc2nc3c(s2)CCCC3)n1,15.8 µM (active),
O=C(c1ccc(Cl)c(Cl)c1)c1cc(-c2ccccn2)c(N2CCOCC2)s1,5.01 µM (active),
CC(C)C(=O)Nc1ccc(NC(=O)c2cccnc2)cn1,inactive,
N[C@H](C(=O)N[C@@H]1C(=O)N2C(C(=O)O)=C(Cl)CS[C@@H]12)c1ccccc1,inactive,
COc1cc2c(cc1OC)-c1cc(=Nc3c(C)cc(C)cc3C)n(C)c(=O)n1CC2,1.26 µM (active),
CCOC(=O)CSc1nnc(Cc2cc(=O)[nH]c(=O)[nH]2)n1-c1cccc(OC)c1,inactive,
C/C(=N\NC(=S)Nc1ccc(F)cc1)C1CC1,inactive,
O=C(c1ccco1)N1CCC2(CCN(Cc3ccncc3)CC2)CC1,7.94 µM (active),
CCCN(CCC)C(=S)NC(=O)c1ccc(Cl)cc1Cl,3.55 µM (active),
CCCCOc1ccc(-c2nnn(CC(=O)c3c[nH]c4ccccc34)n2)cc1,inactive,

Compound,AC50,"activity, negative = inhibition"
Cc1[nH]c2c(C)ccc(C)c2c1CC(=O)O,,-16.5% [at 11.4 µM]
Cn1c(SC2CCCCC2=O)nnc1-c1ccncc1 (configuration not stated),inactive,
CCC(C)NS(=O)(=O)c1ccc(NC(=O)CCC2CCCCC2)cc1 (configuration not stated),inactive,
CCn1c(SCc2nc3ccccc3[nH]2)nnc1-c1ccc(OC)cc1,12.6 µM (active),
COc1ccccc1NC(=O)C(C/C=C(\C)Cl)C(C)=O (configuration not stated),inactive,
CO[C@H]1C[C@@H](O[C@@H]2[C@H](C)[C@H](O[C@@H]3O[C@@H](C)C[C@@H](N(C)C)[C@@H]3O)[C@H](C)C[C@]3(CO3)C(=O)[C@H](C)[C@H](O)[C@H](C)[C@H](C)OC(=O)[C@@H]2C)O[C@@H](C)[C@H]1O,,-14.7% [at 25.6 µM]
O=C(O)/C=C\C(=O)Nc1ccc2c(c1)C(=O)c1cc(F)ccc1-2,,-23.6% [at 11.4 µM]
CCOc1ccc2ccccc2c1C(=O)N[C@@H]1C(=O)N2[C@@H]1SC(C)(C)[C@@H]2C(=O)O,inactive,
CCN(C(=O)COc1cc(=O)n(C)c2ccccc12)c1cccc(Cl)c1,7.94 µM (active),
Cc1ccc(S(=O)(=O)N2CCCC(C(=O)NCCCN3CCCCC3C)C2)cc1 (configuration not stated),inactive,
COC(=O)N1CCC[C@@]2(CCN(c3ncccn3)C2)C1,inactive,
Cc1cc(=O)c2c(O)c(O)ccc2o1,inactive,
CCSc1nnc(NC(=O)C(C(F)(F)F)C(F)(F)F)s1,7.94 µM (active),
O=C(c1csnn1)N1CCC2(CCCN(Cc3ccccc3)C2)CC1,inactive,
CCCc1nc(SCC(=O)NNC(=O)C2CCCCC2)c2ccccc2n1,inactive,
O=C(O)CC(c1cccc2ccccc12)n1cccc1 (configuration not stated),8.91 µM (active),
CN(C)CC(C)(C)CN1c2ccccc2Sc2ccccc21,,-2.35% [at 11.4 µM]
CO[C@@H]1COC(=O)CCC[C@@H](C)[C@H](OC)COC(=O)[C@H](Cc2ccccc2)NC(=O)C/C=C\[C@H]1C,,-2.4% [at 11.4 µM]
CC1=NNC(=S)NCCCN2CCN(CCCNC(=S)NN=C(C)C=NNC(=S)NCCCN3CCN(CCCNC(=S)NN=C1)CC3)CC2,,5.77% [at 11.4 µM]
COc1ccc(/C=N/NC(=O)C2CCN(c3ncc(C(F)(F)F)cc3Cl)CC2)cc1,inactive,
CCCNc1[nH]c(=O)n(C)c(=O)c1N=O,inactive,
COc1ccc(C[C@H](N)C(=O)N[C@@H]2[C@H](O)[C@H](n3cnc4c(N(C)C)ncnc43)O[C@@H]2CO)cc1,inactive,
CCNc1ncc2nc(-c3ccc(F)cc3)c(=O)n(-c3ccc(OC)cc3)c2n1,inactive,

Compound,AC50,"activity, negative = inhibition"
CC1CCCC(n2c(=S)[nH]c3ccccc3c2=O)C1C (configuration not stated),3.55 µM (active),
COc1ccc(NC(=O)CSc2nc(-c3ccc(C)cc3)cc(C(F)(F)F)c2C#N)cc1,0.794 µM (active),
CN(C)CC/C=C1\c2ccccc2CSc2ccccc21,inactive,
COc1ccc(C/C(N)=N/OC(=O)Cc2ccccc2)cc1OC,inactive,
Cc1ccc(S(=O)(=O)N(C)CC(=O)O/N=C(\N)c2ccccn2)cc1,inactive,
O=C(CSc1nc2ccccc2[nH]1)Nc1c(F)cccc1F,12.6 µM (active),
O=C(O)C[C@H](Cc1ccccc1)C(=O)O,,-7.58% [at 11.4 µM]
O=C(c1ccncc1)N1CCC[C@@]2(CCN(c3ccccc3)C2)C1,inactive,
COc1ccc(Oc2ncc3nc(CCc4ccccc4)c(=O)n(CCC#N)c3n2)cc1,10 µM (active),
C=CCN1C(=CCO)[C@H]2C[C@H]3[C@@H]1CC[C@@]31c3ccccc3N3C=C4[C@@H]5N(/C=C/2[C@H]31)c1ccccc1[C@]51CC[C@H]2[C@H]1C[C@@H]4/C(=C/CO)N2CC=C,inactive,
CCN1CCN(c2cc(=O)n(-c3cc(Cl)ccc3C)c(=O)[nH]2)CC1,inactive,
COc1ccc(-n2c(=O)c(-c3ccc(Cl)cc3)nc3cnc(N4CCNCC4)nc32)cc1,inactive,
CCN1CCCC1Cn1cnc2c([nH]c3ccc(C)cc32)c1=O (configuration not stated),inactive,
CSC1=C(C#N)C(c2ccccc2Cl)C2=C(N1)c1ccccc1C2=O (configuration not stated),1 µM (active),
CC(C)c1ccc(OCc2ccc(C(=O)N3CCN(c4ccccn4)CC3)cc2)cc1,3.16 µM (active),
CN1CCN([C@@H]2Cc3ccccc3Sc3ccc(Cl)cc32)CC1,inactive,
Cc1ccc(NC(=O)CN(C)C(=O)CSc2n[nH]c(N)n2)cc1,inactive,
CCc1cc2c(NCCO)ncnc2s1,1.58 µM (active),
CCOC(=O)N/N=C1/C[C@@H](O)[C@@H](O)[C@@H]2[C@@H]3C(=O)N(C4CCCCC4)C(=O)[C@H]3CC[C@@H]12,,-16.3% [at 11.4 µM]
CC(=O)N1CCc2cc(Br)cc(S(=O)(=O)N3CCN(C(=O)c4ccco4)CC3)c21,5.01 µM (active),
C1CCc2c(nc3nnnn3c2NC2CCCC2)C1,inactive,
c1cncc(-c2cccnc2)c1,inactive,
Cc1ccc(NC(=O)CN2C(=O)S/C(=C\c3cccn3C)C2=O)cc1,inactive,
